Measurements: PubChem BioAssay (NCATS)
Values joined by “and” are separate entries in the source; they are usually repeats but may differ in a detail not shown here. Equal values may be shown once. Records with an inconclusive call do not appear. A number with no mark means an inactive call. Active and inactive are the calls of the source. Calls come from the whole dose curve; as a rule, active = well fitted curve in the direction sought with a large enough effect; inconclusive = small, poorly fitted or top-dose-only effect, or another doubt; inactive = no such curve, though single readings can be large; an effect the other way counts as inactive or inconclusive.

experiment: Quantitative highthroughput screen to assess conditional lethalithy of SEM cells grown in RPMI1640 with dialyzed fetal bovine serum (RPMI+ds) (AID 1963884); conditions: SEM B-ALL cells, RPMI+dialyzed FBS, CellTiter-Glo viability, 48 h; series mostly up to 45.8 µM; viability: at the top concentration; note: nearly all actives have a fitted effect of over 35% in size;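 for viability: 100% = DMSO control wells and 0% = empty wells without cells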
How it was run: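 Each medium arm—HPLM with 10% dialyzed FBS, or RPMI1640 with 5 mM glucose and 10% untreated or dialyzed FBS—was screened against an 11-point, 3-fold compound titration for 48 h at 37 °C, with CellTiter-Glo luminescence as endpoint.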
Potency is the fitted concentration of half-maximal effect.

SMILES | Potency | viability
Oc1ccc(-c2nc(-c3ccc(F)cc3)c(-c3ccncc3)[nH]2)cc1 | 0.372 µM (active) | 
Cc1c(C(=O)Nc2ccc(N3C[C@@H](C)O[C@@H](C)C3)nc2)cccc1-c1ccc(OC(F)(F)F)cc1 | 2.35 µM (active) | 
CC(C)NCC(O)c1ccc(NS(C)(=O)=O)cc1 (stereo not drawn) |  | 107%
COc1ccc(C2CNC(=O)C2)cc1OC1CCCC1 (stereo not drawn) |  | 106%
CC(C)Nc1cc(-c2c[nH]c(C(=O)N[C@H](CO)c3cccc(Cl)c3)c2)c(Cl)cn1 | 16.6 µM (active) | 
CCn1c(-c2nonc2N)nc2cncc(CNC3CCNCC3)c21 | 10.5 µM (active) | 
Cc1ncc([N+](=O)[O-])n1CCO |  | 103%
C=C(C)[C@@H]1CC[C@]2(C)CC[C@]3(C)[C@H](CC[C@@H]4[C@@]5(C)CC[C@H](O)C(C)(C)[C@H]5CC[C@]43C)[C@@H]12 |  | 103%
COc1ccc2c(c1)c(CC(=O)OCC(=O)O)c(C)n2C(=O)c1ccc(Cl)cc1 |  | 89.9%
CC(C)[C@H](N)C(=O)OCCOCn1cnc2c(=O)[nH]c(N)nc21 |  | 82.9%
NS(=O)(=O)c1cccc2c1C(=O)c1cccc(O)c1C2=O | 0.372 µM (active) | 
NC1(C(=O)N[C@@H](CCO)c2ccc(Cl)cc2)CCN(c2ncnc3[nH]ccc23)CC1 | 2.64 µM (active) | 
Cn1cc(C[C@@H](N)C(=O)O)c2ccccc21 |  | 72.1% [at 23.2 µM]
CCCn1c(=O)c2[nH]c(C34CC5CC3C[C@@H](C5)C4)nc2n(CCC)c1=O |  | 112%
CC(C)(OCc1nn(Cc2ccccc2)c2ccccc12)C(=O)O |  | 96.7%
CC(C(=O)O)c1ccc2c(c1)CC(=O)c1ccccc1S2 (stereo not drawn) |  | 97.5%
O=c1cc(-c2cccc3c2Sc2ccccc2S3)oc(N2CCOCC2)c1 |  | 98.1%
COc1cc2c(Nc3ccc(Cl)c(Cl)c3F)ncnc2cc1OCC1C[C@@H]2CN(C)C[C@@H]2C1 (stereo partly drawn) | 20.9 µM (active) | 
CN(C)c1nc(N(C)C)nc(N(C)C)n1 |  | 101%
CCN(CC)CCNC(=O)c1ccc2nc(-c3ccccc3)c(-c3ccc(CN4CCC(n5c(=O)[nH]c6ccccc65)CC4)cc3)nc2c1 | 0.166 µM (active) | 
CC1=C[C@@H]2[C@@H]([C@@H](O)C[C@@]3(C)[C@H]2C[C@@H](C)[C@]3(O)C(=O)CO)[C@@]2(C)Cc3cnn(-c4ccccc4)c3C=C12 | 0.0526 µM (active) | 
Cc1ccc(C(=O)N(CCCN)[C@@H](c2oc3cc(Cl)ccc3c(=O)c2Cc2ccccc2)C(C)C)cc1 |  | 15.1%
Oc1cc2c(cc1O)C1c3ccc(O)c(O)c3OCC1(O)C2 (stereo not drawn) |  | 84.4%
COc1cc(NS(=O)(=O)c2ccc(N)cc2)nc(OC)n1 |  | 95.3%
CCc1cc(C(N)=S)ccn1 | 7.43 µM (active) | 

experiment: Cellular viability qHTS for adrenocortical cancer (ACC) cell line SW-13 (AID 1963989); conditions: SW-13 ACC cells viability, CellTiter-Glo, 48 h; activity (max response): active compounds read low; note: nearly all actives have a fitted effect of over 65% in size;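 for activity (max response): cells grown in serum-free medium with ITS supplement; % is set by controls: 0 for no effect and ±100 for the full control effect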
How it was run: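 Viability was read as CellTiter-Glo luminescence after 48 h compound treatment (up to 46 uM final) of SW-13 cells grown serum-free; titration curves were fit with a four-parameter logistic model to give IC50 and efficacy.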

SMILES | activity (max response) | Potency
Cc1c(C(=O)Nc2ccc(N3C[C@@H](C)O[C@@H](C)C3)nc2)cccc1-c1ccc(OC(F)(F)F)cc1 | -4.43% | 
CC(C)NCC(O)c1ccc(NS(C)(=O)=O)cc1 (stereo not drawn) | 2.53% | 
COc1ccc(C2CNC(=O)C2)cc1OC1CCCC1 (stereo not drawn) | 1.73% and 4.14% | 
CC(C)Nc1cc(-c2c[nH]c(C(=O)N[C@H](CO)c3cccc(Cl)c3)c2)c(Cl)cn1 |  | 15.8 µM (active)
CCn1c(-c2nonc2N)nc2cncc(CNC3CCNCC3)c21 | -7.16% | 
Cc1ncc([N+](=O)[O-])n1CCO | -0.254% | 
C#Cc1cccc(Nc2ncnc3cc(OCCOC)c(OCCOC)cc23)c1 |  | 4.11 µM (active) and 8.91 µM (active)
C=CC(=O)Nc1cccc(Oc2nc(Nc3ccc(N4CCN(C)CC4)cc3OC)ncc2Cl)c1 |  | 8.91 µM (active)
COc1ccc2c(c1)c(CC(=O)OCC(=O)O)c(C)n2C(=O)c1ccc(Cl)cc1 | -2.34% | 
O=c1cc(N2CCOCC2)oc2c(-c3cccc4c3sc3ccccc34)cccc12 |  | 25.1 µM (active)
Cc1cnc(C(=O)NCCc2ccc(S(=O)(=O)NC(=O)NC3CCCCC3)cc2)cn1 | -1.95% and -7.3% | 
CC(C)[C@H](N)C(=O)OCCOCn1cnc2c(=O)[nH]c(N)nc21 | -3.62% and -11.6% | 
NS(=O)(=O)c1cccc2c1C(=O)c1cccc(O)c1C2=O |  | 1.26 µM (active)
NC1(C(=O)N[C@@H](CCO)c2ccc(Cl)cc2)CCN(c2ncnc3[nH]ccc23)CC1 | -21.3% | 
Cn1cc(C[C@@H](N)C(=O)O)c2ccccc21 | -6.77% | 
CCCn1c(=O)c2[nH]c(C34CC5CC3C[C@@H](C5)C4)nc2n(CCC)c1=O | -4.88% | 
CC(C)(OCc1nn(Cc2ccccc2)c2ccccc12)C(=O)O | 3.54% | 
CC(C(=O)O)c1ccc2c(c1)CC(=O)c1ccccc1S2 (stereo not drawn) | -16.4% and 14.9% | 
O=c1cc(-c2cccc3c2Sc2ccccc2S3)oc(N2CCOCC2)c1 |  | 28.2 µM (active)
COc1cc2c(Nc3ccc(Cl)c(Cl)c3F)ncnc2cc1OCC1C[C@@H]2CN(C)C[C@@H]2C1 (stereo partly drawn) |  | 2 µM (active)
CN(C)c1nc(N(C)C)nc(N(C)C)n1 | -1.75% and -4.21% | 
C[C@H](CCC(=O)O)[C@H]1CCC2C3C[C@H](O)[C@@H]4C[C@H](O)CC[C@]4(C)C3CC[C@@]21C (stereo partly drawn) | 1.86% | 
CCN(CC)CCNC(=O)c1ccc2nc(-c3ccccc3)c(-c3ccc(CN4CCC(n5c(=O)[nH]c6ccccc65)CC4)cc3)nc2c1 |  | 6.31 µM (active)
CC1=C[C@@H]2[C@@H]([C@@H](O)C[C@@]3(C)[C@H]2C[C@@H](C)[C@]3(O)C(=O)CO)[C@@]2(C)Cc3cnn(-c4ccccc4)c3C=C12 |  | 22.4 µM (active)
Cc1ccc(C(=O)N(CCCN)[C@@H](c2oc3cc(Cl)ccc3c(=O)c2Cc2ccccc2)C(C)C)cc1 |  | 0.0141 µM (active)
Oc1cc2c(cc1O)C1c3ccc(O)c(O)c3OCC1(O)C2 (stereo not drawn) | -7.46% | 
COc1cc(NS(=O)(=O)c2ccc(N)cc2)nc(OC)n1 | -1.49% | 
CNC1CCC(N(Cc2cccc(-c3ccncc3)c2)C(=O)c2sc3c(F)ccc(F)c3c2Cl)CC1 (stereo not drawn) |  | 10 µM (active)
